Counter-ions that a name gives are not always drawn.
Columns and labels:
[1] = tested on: S. cerevisiae SK1 pCDA2-eGFP (USY613), sporulating; test: CDA2-GFP sporulation assay sensitivity score (z-score vs DMSO controls); higher = stronger inhibition of sporulation, active = hit call of the paper;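 also: active if sensitivity score above 5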
[2] = tested on: S. cerevisiae NKY1551 his4x/his4B, sporulating; test: HIS4 meiotic recombination assay sensitivity score (z-score vs DMSO controls); higher = stronger inhibition of sporulation/recombination, active = hit call of the paper;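 also: active if sensitivity score above 5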
[3] = tested on: S. cerevisiae AD1-9 (efflux-pump deficient), vegetative growth in YPD; test: growth sensitivity score (doubling time z-score vs DMSO controls); higher = slower growth, strongly negative scores also mark growth inhibition (complete suppression), active = hit call of the paper
How it was run: (§1)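 Yeast (Saccharomyces cerevisiae BY4741 and AD1-9) was grown in rich medium in microtiter plates from a starting OD600 of 0.065, with optical density read every 15 min over 24 hours. The growth sensitivity score was the difference between compound and solvent-only means, divided by the solvent-only standard deviation. Every experiment had eight solvent-only wells.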

[4] = tested on: S. cerevisiae BY4741 (wild-type), vegetative growth in YPD; test: as above
How it was run: as §1

SMILES | CDA2-GFP sporulation assay sensitivity score [1] | HIS4 meiotic recombination assay sensitivity score [2] | growth sensitivity score [3] | growth sensitivity score [4]
CCC(C)(C)N=C(NC#N)Nc1cccnc1 [Tocris-1355] (stock concentration (mM, diluted 1:100): 9.9) | 3.65 (inactive) | -1.39 (inactive) | -1.02 (inactive) | 0.46 (inactive)
C#C[C@]1(O)CC[C@H]2[C@@H]3[C@H](C)CC4=C(CCC(=O)C4)[C@H]3CC[C@@]21C [Tibolone] (stock concentration (mM, diluted 1:100): 10) | 5.97 (inactive) | 1.06 (inactive) | 10.2 (active) | 0.52 (inactive)
CC(C)[C@H]1CC[C@H](C(=O)N[C@H](Cc2ccccc2)C(=O)O)CC1 [Nateglinide] (stock concentration (mM, diluted 1:100): 10) | 0.06 (inactive) | -0.37 (inactive) | 0.63 (inactive) | -0.35 (inactive)
CCOC(=O)[C@@]1(CCCCCCOc2ccc(Cl)cc2)CO1 [Etomoxir] (stock concentration (mM, diluted 1:100): 10) | 5.49 (inactive) | -1.14 (inactive) | 8.16 (active) | 1.54 (inactive)
O=C(CCCN1CC=C(n2c(=O)[nH]c3ccccc32)CC1)c1ccc(F)cc1 [Droperidol] (stock concentration (mM, diluted 1:100): 10) | 3.12 (inactive) | -0.15 (inactive) | -1.57 (inactive) | -0.99 (inactive)
O=C(O)Cc1ccccc1Nc1c(Cl)cccc1Cl [Diclofenac] (stock concentration (mM, diluted 1:100): 10) | 0.82 (inactive) | 0.28 (inactive) | 4.97 (active) | 1.48 (inactive)
C[C@]12CCC(=O)C=C1CC[C@@H]1[C@@H]2C(=O)C[C@@]2(C)[C@H]1CC[C@]2(O)C(=O)CO [Cortisone] (stock concentration (mM, diluted 1:100): 10) | 2.53 (inactive) | -0.95 (inactive) | 0.78 (inactive) | -0.57 (inactive)
COCCCOc1ccnc(C[S+]([O-])c2nc3ccccc3[nH]2)c1C (stereo not drawn) [Rabeprazole] (stock concentration (mM, diluted 1:100): 10.6) | 11.4 (active) | 3.07 (inactive) | 31.5 (active) | 12.2 (active)
CC(=O)[C@@]1(O)CC[C@H]2[C@@H]3C[C@H](C)C4=CC(=O)CC[C@]4(C)[C@H]3CC[C@@]21C [Medroxyprogesterone] (stock concentration (mM, diluted 1:100): 10) | -0.44 (inactive) | 0.24 (inactive) | 4.15 (active) | -0.01 (inactive)
O=C(O)CCc1nc(-c2ccccc2)c(-c2ccccc2)o1 [Oxaprozin] (stock concentration (mM, diluted 1:100): 10) | -0.84 (inactive) | -0.23 (inactive) | 5.72 (active) | 0.61 (inactive)
CC(C)c1nc(CN(C)C(=O)N[C@H](C(=O)N[C@@H](Cc2ccccc2)C[C@H](O)[C@H](Cc2ccccc2)NC(=O)OCc2cncs2)C(C)C)cs1 [Ritonavir] (stock concentration (mM, diluted 1:100): 10) | -0.68 (inactive) | -1.41 (inactive) | 8.8 (active) | -0.97 (inactive)
Cc1[nH]c(=O)c(C#N)cc1-c1ccncc1 [Milrinone] (stock concentration (mM, diluted 1:100): 10.1) | -1.34 (inactive) | -0.23 (inactive) | -2.83 | -0.97 (inactive)
CN(C)CCCC1(c2ccc(F)cc2)OCc2cc(C#N)ccc21 (stereo not drawn) [Citalopram hydrobromide] (stock concentration (mM, diluted 1:100): 7.9) | -1.83 (inactive) | 7.31 (active) | 0.63 (inactive) | -0.04 (inactive)
CN(C)CC[C@@H](c1ccc(Cl)cc1)c1ccccn1 [Dexchlorpheniramine maleate] (stock concentration (mM, diluted 1:100): 7) | 7.64 (inactive) | 2.35 (inactive) | -0.12 (inactive) | 0.54 (inactive)
CN1CCN(CCCN2c3ccccc3Sc3ccc(Cl)cc32)CC1 [Prochlorperazine] (stock concentration (mM, diluted 1:100): 10.4) | 2.72 (inactive) | -2.14 (inactive) |  | 146 (active)
O=c1c(O[C@@H]2O[C@H](CO)[C@H](O)[C@H](O)[C@H]2O)c(-c2ccc(O)c(O)c2)oc2cc(O)cc(O)c12 [Hyperoside] (stock concentration (mM, diluted 1:100): 8.8) | 0.06 (inactive) | 0.06 (inactive) | 0.09 (inactive) | -0.31 (inactive)

Reference: the supplement of paper PMC3414501
